Laboratory results as given in the supplement of paper PMC10338343.
± gives the standard deviation.

system: MILI (PIWIL2) piRISC loaded with piRNA #1 (26 nt); test: pre-steady-state target cleavage rate (min^-1); guide: piRNA #1 5'p-UGAGGUAGUAGGUUGUAUAGUAUCCA; MIWI and MILI are mouse PIWI proteins and EfPiwi is from a freshwater sponge; tags in brackets are library labels; higher = faster piRNA-guided slicing of the target; settings: auxiliary factor: 500 nM mouse GTSF1
Summary of the method: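 The method was Cleave-'n-Seq, in which uncleaved targets from a transcribed, DNA-blocked target RNA library were sequenced after exposure to active affinity-purified piRISC carrying one synthetic guide, with or without GTSF1 partner protein. Reactions contained 0.1 nM library, 1 nM piRISC and, where present, 500 nM GTSF1 in HEPES–potassium acetate buffer at 33 °C for 0–8 or 0–960 min. Reads were normalised to depth and to weakly complementary targets, three trials were pooled, and k3 was capped at 0.0001 min^-1. The pre-steady-state cleavage rate came from a burst-and-steady-state fit.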

GGAGUGGAUUCUAUACAACCUAGUACCUCA and GGAGUGGAUACUAUACAACCUACCACCUCA are within error of each other in “pre-steady-state target cleavage rate” value: 0.0634 ± 0.011 for the first, 0.0748 ± 0.01 for the second.

First: GGAGUGGAUACUAUACAUGGAUGAUGGAGA [g14:g26:cont:t1A]
Second: GGAGUGGAUAACUAUACAACCUACUACCUCA
The “pre-steady-state target cleavage rate” value of the first is lower: less than 0.0001 for the first, 0.0667 ± 0.0071 for the second.

Compared with GGAGUGCAUACUAUACAACCUACUACCUGA, GGAGUGAGAUACUAUACAACCUACUACCUCA is higher in “pre-steady-state target cleavage rate” value: 0.09 ± 0.011 for the first, 0.189 ± 0.012 for the second.

First: GGAGACGAUACUAUACAACCUACAACCACA
Second: GGAGACGAUCUAUACAACCUACUACCUCA
The “pre-steady-state target cleavage rate” value of the first is lower: 0.0888 ± 0.035 for the first, 0.174 ± 0.013 for the second.

First: GGAGACCUUACUAUACAACCUACUACGUGA
Second: GGAGACCUAACAUAUACAACCUACUACCUCA
The “pre-steady-state target cleavage rate” value of the first is higher: 0.137 ± 0.024 for the first, 0.026 ± 0.012 for the second.

Going from GGAGACGAUACUAUUCAACCUACUACCUCA to GGAGUGGAUACUAUACAUGGUACUACCUCA, the “pre-steady-state target cleavage rate” value falls from 0.202 ± 0.013 to 0.00713 ± 0.0016.

GGAGACCAUACUAUUCAACCUACUAGCUCA and GGAGACCUAUCUAUACAACCUAUUACCUCA are within error of each other in “pre-steady-state target cleavage rate” value: 0.11 ± 0.019 for the first, 0.0974 ± 0.01 for the second.

First: GGAGAGGAUACUAUACAACCUACUAGCCUCA
Second: GGAGACGAUUCUAUACAACCUACUACCUGA
The “pre-steady-state target cleavage rate” value of the first is lower: 0.123 ± 0.02 for the first, 0.167 ± 0.021 for the second.

First: GGAGUCGAUACUAUACUACCUACUACCUCA
Second: GGAGACCUAACUAUACAACCUACUACCUA
The “pre-steady-state target cleavage rate” value of the first is higher: 0.19 ± 0.012 for the first, 0.0998 ± 0.021 for the second.

Going from GGAGACCAUACUUUACAACCUAGUACCUCA to GGAGACGAUACUAUACAACCUUCUACCUCA, the “pre-steady-state target cleavage rate” value falls from 0.119 ± 0.025 to 0.0098 ± 0.0026.

Compared with GGAGACAAUACUAUACAACCUACUACCUCA, GGAGACGAUACUAUACAACAUACUACCUCA is lower in “pre-steady-state target cleavage rate” value: 0.253 ± 0.021 for the first, 0.0988 ± 0.0095 for the second.

First: GGAGACGAUACUAUCACAACCUACUACCUCA
Second: GGAGUGGAUACUAUACAACCUACUACUUCA
The “pre-steady-state target cleavage rate” value of the first is higher: 0.221 ± 0.017 for the first, 0.103 ± 0.0082 for the second.

Compared with “GGAGACCAUACUAUACAACCUACUAGGAGA [g6:g23:cont:t1A]”, GGAGACCUAACUAUACAACCUAAUACCUCA is higher in “pre-steady-state target cleavage rate” value: 0.00402 ± 0.0038 for the first, 0.0504 ± 0.013 for the second.

Compared with GGAGAGGUUACUAUACAACCUACUACCUCA, GGAGACCUAUCGAUACAACCUACUACCUCA is lower in “pre-steady-state target cleavage rate” value: 0.197 ± 0.014 for the first, 0.0869 ± 0.014 for the second.

Compared with GGAGUGGUUACUAUACAACGUACUACCUCA, GGAGACGAUUCUAUACAACCUACUACCACA is higher in “pre-steady-state target cleavage rate” value: 0.0218 ± 0.003 for the first, 0.219 ± 0.015 for the second.

First: GGAGACCUUACUUUACAUCCUACUACCUCA
Second: GGAGACCUUACAAUACAACCUACUACCUCA
The “pre-steady-state target cleavage rate” value of the first is higher: 0.26 ± 0.022 for the first, 0.146 ± 0.019 for the second.

Going from GGAGACGAUACUAUUCAUCCUACUACCUCA to “GGAGACCUAUGUAUACAACCUACUACCUCA [g2:g19:cont:t1A]”, the “pre-steady-state target cleavage rate” value falls from 0.264 ± 0.021 to 0.0765 ± 0.012.

Compared with GGAGAGGUUACAAUACAACCUACUACCUCA, GGAGUGGAAACUAUACAACCUUCUACCUCA is lower in “pre-steady-state target cleavage rate” value: 0.181 ± 0.014 for the first, 0.00517 ± 0.0028 for the second.

GGAGAGGAUACUUUACAACCUUCUACCUCA and GGAGACCUAACUAUACAACGUACUACCACA are within error of each other in “pre-steady-state target cleavage rate” value: 0.00789 ± 0.002 for the first, 0.0131 ± 0.0058 for the second.

With GGAGACGAUACUAUACAACCUAGAUCCUCA the “pre-steady-state target cleavage rate” value was 0.00708 ± 0.0033.
